The record followed here is PubChem BioAssay (Tox21).

Each structure is given as a SMILES string. Values without a mark were called inactive. Inconclusive results are not listed. Calls of active or inactive are those of the source. Unless noted, the call rests on the fitted dose curve; in most records, active means well fitted curve in the direction sought with a large enough effect in the repeat runs; inconclusive means weak or mixed curves; inactive means no such curve, though single readings can be large; an effect the other way counts as inactive or inconclusive.

Assay [1] can be described thus: qHTS assay to test for compound auto fluorescence at 535 nm (green) in HEK293 cells (AID 720680; further: on the % scale 0 is the no-effect control and ±100 the full control effect). (qHTS replaces the single test concentration by a dilution series.)
The nature of assay [2]: qHTS assay to test for compound auto fluorescence at 460 nm (blue) in HEK293 cell free culture (AID 720681). Further: on the % scale 0 is the no-effect control and ±100 the full control effect. A digest of the protocol: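 Blue fluorescence (Ex 405/Em 460 nm, triamterene-equivalent) was read immediately after pin transfer of compound or DMSO into medium (DMEM, 10% FBS) without cells.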
A short description of assay [3]: qHTS assay to test for compound auto fluorescence at 535 nm (green) in HEK293 cell free culture (AID 720682). Further: on the % scale 0 is the no-effect control and ±100 the full control effect. In a few lines: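 Using fluorescein as calibrant, autofluorescence was quantified at 485/535 nm in cell-free DMEM containing 10% FBS after pintool addition of compound or vehicle.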
The nature of assay [4]: qHTS assay to test for compound auto fluorescence at 590 nm (red) in HEK293 cell free culture (AID 720683). Further: on the % scale 0 is the no-effect control and ±100 the full control effect. In a few lines: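 Red-channel autofluorescence of compounds in culture medium (DMEM, 10% FBS), no cells, measured at 540/590 nm. Rose Bengal sodium is the reference fluorophore for equivalence.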
The nature of assay [5]: qHTS assay to test for compound auto fluorescence at 590 nm (red) in HepG2 cell free culture (AID 720684). Further: on the % scale 0 is the no-effect control and ±100 the full control effect. In a few lines: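 Cell-free; medium MEM + 10% FBS; compound or DMSO added by pintool; read Ex 540/Em 590 nm; Rose Bengal sodium as red reference fluorophore.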
Assay [6] can be described thus: qHTS assay to test for compound auto fluorescence at 460 nm (blue) in HepG2 cell free culture (AID 720685). Further: on the % scale 0 is the no-effect control and ±100 the full control effect. A digest of the protocol: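 Cell-free plates of MEM plus 10% FBS received 23 nL compound or DMSO vehicle; blue-channel (405/460 nm) intensity scored against triamterene as reference fluorophore.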
A short description of assay [7]: qHTS assay to test for compound auto fluorescence at 535 nm (green) in HepG2 cell free culture (AID 720686). Further: on the % scale 0 is the no-effect control and ±100 the full control effect.
Assay [8] in a line: qHTS assay to test for compound auto fluorescence at 460 nm (blue) in HepG2 cells (AID 720687). Further: on the % scale 0 is the no-effect control and ±100 the full control effect. A digest of the protocol:
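Blue-channel autofluorescence (Ex/Em 405/460 nm, triamterene-equivalent) was measured after 1 hr compound exposure at 37 C, 5% CO2. Cells were HepG2, plated overnight at 37 C in MEM plus 10% FBS.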

For assay [9], the target named is Glucocorticoid receptor (Homo sapiens) (UniProt P04150). The assay can be described thus: qHTS assay to identify small molecule agonists of the glucocorticoid receptor (GR) signaling pathway (AID 720691; active means well fitted activation curve with a large enough effect in the signal ratio in the repeat runs, not every such curve was filed as active; the % refers to the signal ratio; further: on the % scale 0 is the no-effect control and ±100 the full control effect). A digest of the protocol:
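Compounds in DMSO, alongside positive controls, were added to GR-bla HeLa reporter cells and incubated 18 h at 37 C; GRE-driven beta-lactamase was detected by fluorescence after 2 h with FRET substrate at room temperature.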

Assay [10] in a line: qHTS assay to identify small molecule antagonists of the glucocorticoid receptor (GR) signaling pathway - cell viability counter screen (AID 720693). Further: on the % scale 0 is the no-effect control and ±100 the full control effect; nearly all actives have a fitted effect of over 55% in size.
For assay [11], the target named is Androgen receptor (Homo sapiens) (UniProt P10275). Put plainly: qHTS assay to identify small molecule antagonists of the androgen receptor (AR) signaling pathway (AID 743035; active means well fitted inhibition curve with a large enough effect in the signal ratio in the repeat runs, not every such curve was filed as active; the % refers to the signal ratio; further: potency means the concentration at half of the fitted maximal effect). In a few lines: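 Reporter HEK293 cells were exposed to compounds and R1881 overnight (16 h, 37C); beta-lactamase activity was then quantified by FRET fluorescence.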
Androgen receptor (Homo sapiens), sequence (P10275 whole entry, looked up): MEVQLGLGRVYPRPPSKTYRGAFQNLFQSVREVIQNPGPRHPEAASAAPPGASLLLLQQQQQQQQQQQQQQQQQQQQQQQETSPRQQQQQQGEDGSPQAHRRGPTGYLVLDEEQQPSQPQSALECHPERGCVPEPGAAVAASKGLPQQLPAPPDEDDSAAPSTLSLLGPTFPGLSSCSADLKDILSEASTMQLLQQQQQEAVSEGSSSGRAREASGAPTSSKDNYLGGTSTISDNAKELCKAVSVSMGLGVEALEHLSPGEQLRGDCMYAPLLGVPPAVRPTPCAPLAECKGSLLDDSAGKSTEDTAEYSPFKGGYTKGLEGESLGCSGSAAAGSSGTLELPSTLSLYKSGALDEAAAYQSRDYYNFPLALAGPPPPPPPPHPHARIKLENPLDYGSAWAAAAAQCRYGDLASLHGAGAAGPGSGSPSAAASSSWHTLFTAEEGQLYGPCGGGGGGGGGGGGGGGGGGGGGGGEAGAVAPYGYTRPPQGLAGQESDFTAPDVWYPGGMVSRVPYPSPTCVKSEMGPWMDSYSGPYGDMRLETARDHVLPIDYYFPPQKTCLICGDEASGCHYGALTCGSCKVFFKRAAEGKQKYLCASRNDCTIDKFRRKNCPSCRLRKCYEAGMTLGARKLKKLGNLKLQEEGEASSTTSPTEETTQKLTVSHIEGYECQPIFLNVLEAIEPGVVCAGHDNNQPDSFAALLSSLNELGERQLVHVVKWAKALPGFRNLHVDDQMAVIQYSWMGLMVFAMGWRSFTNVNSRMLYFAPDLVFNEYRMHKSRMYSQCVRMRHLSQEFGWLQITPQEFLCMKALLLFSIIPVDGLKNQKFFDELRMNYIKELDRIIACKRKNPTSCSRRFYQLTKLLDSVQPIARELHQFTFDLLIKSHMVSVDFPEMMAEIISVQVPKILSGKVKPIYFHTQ
Assay [12] has the same target. The assay can be described thus: qHTS assay to identify small molecule agonists of the androgen receptor (AR) signaling pathway (AID 743036; active means well fitted activation curve with a large enough effect in the signal ratio in the repeat runs, with a control signal flat, not every such curve was filed as active; the % refers to the signal ratio; further: on the % scale 0 is the no-effect control and ±100 the full control effect). A digest of the protocol: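 In this Tox21 qHTS, 2,000 HEK293 AR-bla cells per well were incubated with compounds for 16 h at 37C and 5% CO2. Fluorescence intensity was recorded 2 h after adding LiveBLAzer B/G FRET substrate at room temperature.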

Assay [13] has the same target. The assay can be described thus: qHTS assay to identify small molecule agonists of the androgen receptor (AR) signaling pathway using the MDA cell line (AID 743040; further: on the % scale 0 is the no-effect control and ±100 the full control effect; nearly all actives have a fitted effect of over 20% in size). In a few lines: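 Luciferase agonist assay: 16 h compound exposure at 37C without CO2 in MDA-kb2 AR-luc cells, whose MMTV promoter responds to both AR and GR. Luminescence measured after 30 min room-temperature incubation with ONE-Glo.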

Assay [14] can be described thus: qHTS assay to identify small molecule antagonists of the androgen receptor (AR) signaling pathway using the MDA cell line - cell viability counter screen (AID 743041; further: on the % scale 0 is the no-effect control and ±100 the full control effect; nearly all actives have a fitted effect of over 45% in size). A digest of the protocol: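 Viability read by CellTiter-Fluor fluorescence in the same wells as the antagonist screen, added after 15.5 h of a 16 h, 37C exposure. Human breast carcinoma MDA-kb2 AR-luc cells, compounds co-dosed with agonist R1881.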

Assay [15] concerns the target Androgen receptor (Homo sapiens) (UniProt P10275). Put plainly: qHTS assay to identify small molecule antagonists of the androgen receptor (AR) signaling pathway using the MDA cell line (AID 743042; further: on the % scale 0 is the no-effect control and ±100 the full control effect; nearly all actives have a fitted effect of over 55% in size). A digest of the protocol:
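Antagonist mode: compounds plus R1881 agonist added to MDA-kb2 AR-luc cells, incubated 16 h at 37C. Luciferase reporter luminescence quantified, with multiplexed CellTiter-Fluor readout for cell viability.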

Assay [16] is described as follows: qHTS assay for identifying genotoxic compounds that show differential cytotoxicity against isogenic chicken DT40 cell lines with known DNA damage response pathways - wild type cell line (AID 743012). Further: potency means the concentration at half of the fitted maximal effect; nearly all actives have a fitted effect of over 60% in size. In a few lines: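 Viability of DNA repair-proficient chicken DT40 cells was assessed by CellTiter-Glo luminescence following 40 h compound exposure at 37 C/5% CO2.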

A short description of assay [17]: qHTS assay for identifying genotoxic compounds that show differential cytotoxicity against isogenic chicken DT40 cell lines with known DNA damage response pathways - Rev3 mutant cell line (AID 743014). Further: potency means the concentration at half of the fitted maximal effect; nearly all actives have a fitted effect of over 55% in size.
Assay [18] can be described thus: qHTS assay for identifying genotoxic compounds that show differential cytotoxicity against isogenic chicken DT40 cell lines with known DNA damage response pathways - Rad54/Ku70 mutant cell line (AID 743015). Further: potency means the concentration at half of the fitted maximal effect; nearly all actives have a fitted effect of over 60% in size.
In assay [19] the target is Glucocorticoid receptor (Homo sapiens) (UniProt P04150). Put plainly: qHTS assay to identify small molecule antagonists of the glucocorticoid receptor (GR) signaling pathway (AID 720692; active means well fitted inhibition curve with a large enough effect in the signal ratio in the repeat runs, not every such curve was filed as active; the % refers to the signal ratio; further: on the % scale 0 is the no-effect control and ±100 the full control effect). In a few lines: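 In a 1536-well cell format, compounds were added 4 h after seeding GR-bla HeLa cells, together with dexamethasone at 5 nM final; reporter activity was measured by FRET-substrate fluorescence following 18 h at 37 C.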
Glucocorticoid receptor (Homo sapiens), sequence (P04150 whole entry, looked up): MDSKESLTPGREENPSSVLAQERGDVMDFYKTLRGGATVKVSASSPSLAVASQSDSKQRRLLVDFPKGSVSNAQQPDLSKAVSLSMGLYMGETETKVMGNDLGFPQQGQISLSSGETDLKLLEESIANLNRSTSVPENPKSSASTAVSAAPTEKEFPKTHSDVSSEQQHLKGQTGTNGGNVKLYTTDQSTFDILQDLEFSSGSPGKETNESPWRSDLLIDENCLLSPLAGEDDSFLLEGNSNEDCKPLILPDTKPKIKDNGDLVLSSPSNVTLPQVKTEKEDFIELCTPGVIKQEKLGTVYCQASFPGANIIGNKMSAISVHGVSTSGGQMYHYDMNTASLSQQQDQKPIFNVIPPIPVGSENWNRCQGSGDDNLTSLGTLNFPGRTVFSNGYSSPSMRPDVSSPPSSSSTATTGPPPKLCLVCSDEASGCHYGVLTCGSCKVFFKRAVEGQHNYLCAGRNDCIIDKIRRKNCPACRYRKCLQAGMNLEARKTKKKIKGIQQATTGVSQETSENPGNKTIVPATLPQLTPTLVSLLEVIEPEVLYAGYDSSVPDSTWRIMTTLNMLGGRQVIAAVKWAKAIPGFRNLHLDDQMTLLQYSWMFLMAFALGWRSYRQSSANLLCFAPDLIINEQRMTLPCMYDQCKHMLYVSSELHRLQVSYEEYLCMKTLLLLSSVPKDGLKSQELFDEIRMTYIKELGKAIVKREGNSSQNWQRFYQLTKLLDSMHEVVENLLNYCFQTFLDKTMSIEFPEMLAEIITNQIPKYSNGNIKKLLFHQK

Assay [20] is described as follows: qHTS assay to identify small molecule antagonists of the androgen receptor (AR) signaling pathway - cell viability counter screen (AID 743033; further: on the % scale 0 is the no-effect control and ±100 the full control effect; nearly all actives have a fitted effect of over 45% in size).

With `O=C=Nc1cccc(C(F)(F)F)c1`, the compound was classed as inactive in assay [1], in [3], in assay [4], in assay [5], in assay [7] and in assay [12]. Also, the outcome in [13] was inactive. Moreover, the Potency entry in [2], in assay [6], in assay [8], in [9], in [10] and in assay [14] was “inactive” in each case. Further, in [15], the Potency entry was “inactive”. Also, in assay [11], the Potency is 48.6 µM (active).

With `C[C@@H](CN(C)C)CN1c2ccccc2Sc2ccccc21`, the fluorescence, % of fluorescein in assay [1] is -0.0143% [at 18.6 µM]. Moreover, the fluorescence, % of fluorescent control is 0.0136% [at 18.6 µM] in [2], 0.012% [at 18.6 µM] in [4], 0.0401% [at 18.6 µM] in assay [6] and -0.0799% [at 18.6 µM] in assay [8]. Besides, in [3], the activity change was -0.0963% [at 18.6 µM]. In addition, the fluorescence, % of Rose Bengal in assay [5] was -0.209% [at 18.6 µM]. Also, the fluorescence, % of fluorescein control in assay [7] is -0.0052% [at 18.6 µM]. For the same compound, the Potency entry in assay [9], in [10] and in assay [14] was “inactive” each time. For the same compound, the Potency in assay [16], in [17] and in assay [18] was 11.4 µM (active) throughout.

Regarding `CCC1(CO)COCOC1`, the compound was classed as inactive in assay [1], in assay [3], in assay [4], in assay [5] and in [7]. For the same compound, the Potency result in assay [2], in assay [6], in assay [8], in assay [9], in assay [19] and in assay [20] was “inactive” throughout. In addition, in assay [14], the Potency entry was “inactive”.

Consider `C=C(C)[C@@H]1CCC2=CCC[C@@H](C)[C@]2(C)C1`, for which the compound was classed as inactive in assay [1], in [3], in assay [4], in assay [5], in [7] and in [12]. In addition, in assay [13], the compound was classed as inactive. The Potency result in assay [2], in [6], in [8], in [9], in [20] and in assay [11] was “inactive” each time. Besides, the Potency entry in [14] and in assay [15] was “inactive” each time. Further, the results for the Potency in assay [16], in [17] and in assay [18] were 27.3 µM (active), 27.3 µM (active) and 15.4 µM (active), respectively.

Take `CC(=O)N/N=C/c1ccc([N+](=O)[O-])o1`: the result in assay [1], in [3], in assay [4], in [5] and in assay [7] was inactive. Also, the Potency entry in assay [2], in assay [6], in assay [8], in assay [9], in [20] and in [14] was “inactive” each time. Further, the Potency in assay [16] was 11.9 µM (active); in assay [17], 10.6 µM (active); in [18] it was 18.8 µM (active).

`CC(C)COCC(CN(Cc1ccccc1)c1ccccc1)N1CCCC1` (stereo not given): the outcome in assay [1], in [3], in assay [4], in assay [5] and in [7] was inactive. The Potency entry in assay [2], in assay [6], in assay [8], in assay [9], in assay [10] and in assay [20] was “inactive” in each case. The Potency result in assay [14] was “inactive”. In addition, the Potency in assay [16] was 5.31 µM (active); in assay [17] it was 8.41 µM (active); in [18] it was 7.5 µM (active).

In the case of `COc1cc(N)c(Cl)cc1C(=O)NC1CCN(CCCOc2ccc(F)cc2)CC1OC` (stereo not given), the fluorescence, % of fluorescein in [1] was 0.0057% [at 18.6 µM]. Moreover, the fluorescence, % of fluorescent control in [2] was -0.0155% [at 18.6 µM]; in assay [4], 0.142% [at 18.6 µM]; in assay [6], -0.0728% [at 18.6 µM]; in [8] it was 0.156% [at 18.6 µM]. Also, the activity change in [3] is 0.0082% [at 18.6 µM]. Besides, the fluorescence, % of Rose Bengal in assay [5] was -0.186% [at 18.6 µM]. Moreover, the fluorescence, % of fluorescein control in [7] was -0.0661% [at 18.6 µM]. Moreover, the Potency entry in assay [9], in assay [19], in assay [20] and in [14] was “inactive” each time. The results for the Potency in assay [16] and in [18] were 11.4 µM (active) and 12.7 µM (active), respectively.

For the compound `Cc1ccccc1N=C(N)Nc1ccccc1C`, the compound was classed as inactive in [1], in assay [3], in assay [4], in assay [5] and in assay [7]. Also, the Potency result in assay [2], in [6], in [8], in assay [9], in assay [10] and in assay [20] was “inactive” throughout. Besides, the Potency result in [14] is “inactive”. For the same compound, in assay [17], the Potency was 30.1 µM (active).
